Assay results as given in PubChem BioAssay AID372 (MTDP, 2006).
Screen size: about 100,000 compounds; about 770 (0.77%) were called active. The list comes from a sample in which actives are over-represented; it also holds similar structures and randomly drawn compounds. Values without a mark were called inactive. No stated cut-off is given here; in the data, active means inhibition above about 50%; inactive means the rest.

These molecules were tested against Gag-Pol polyprotein (Human immunodeficiency virus type 1 group M subtype B (isolate HXB2)) (UniProt P04585) (assay: RNase H inhibition, HIV 1 Gag Pol polyprotein, FRET biochemical assay, screening (AID 372)). Conditions: HIV-1 RT RNase H, FRET RNA/DNA substrate fluorescence; at 10 µM; hits give high values.

Row | SMILES | inhibition
1 | CCc1c(C)sc(NC(=O)C2CCCCC2C(=O)O)c1C#N (stereo unspecified) | 75% (active)
2 | O=C(Nc1ccc(Cl)c([N+](=O)[O-])c1)c1ccc(-c2ccc(Cl)c(Cl)c2)o1 | 7%
3 | COc1cc(/C=C/C(=O)c2c(-c3ccccc3)c3cc(Br)ccc3[nH]c2=O)cc(OC)c1OC | 0%
4 | O=C(COc1ccccc1[N+](=O)[O-])Nc1ccc2oc(-c3cccc4ccccc34)nc2c1 | 13%
5 | Cc1ccc(/C(O)=C/c2nc3ccc([N+](=O)[O-])cc3oc2=O)o1 | 10%
6 | COc1cc(NC(=O)c2ccccc2F)ccc1NC(=O)c1cc2ccccc2o1 | 24%
7 | O=C(NC(=S)Nc1cc(-c2nc3ccccc3o2)ccc1Cl)c1ccccc1Br | 9%
8 | O=C(NC(=S)Nc1ccc(Cl)c([N+](=O)[O-])c1)c1ccc(-c2ccccc2)cc1 | 13%
9 | O=C1NC(=O)N(Cc2ccco2)C(=O)/C1=C\c1cn(Cc2cccc(F)c2)c2ccccc12 | 57% (active)
10 | O=c1[nH]c(=S)n(-c2ccccc2)c(O)c1/C=C1/C=CC=N1 | 11%
11 | CC(C)(C)c1cc(C(c2ccccc2O)N2CCOCC2)cc(C(C)(C)C)c1O (stereo unspecified) | 22%
12 | O=C(NC(=S)Nc1ccc(-c2nc3ncccc3o2)cc1)c1cccc(Cl)c1 | 59% (active)
13 | O=C(O)c1cc(NS(=O)(=O)c2ccc(NCCCN3CCOCC3)c([N+](=O)[O-])c2)cc(C(=O)O)c1 | 4%
14 | Cc1cccc(NC(=O)c2cccnc2)c1 | 13%
15 | CN(c1ccc(C(=O)Nc2cc(Cl)ccc2Cl)cc1)S(=O)(=O)c1ccccc1 | 54% (active)
16 | O=C(NCc1ccccn1)C(=O)Nc1ccc(F)cc1 | 12%
17 | Cc1cc(/C=C2/SC(=S)NC2=O)c(C)n1-c1cccc(Cl)c1 | 8%
18 | CCn1c2ccccc2c2cc(C=Nc3ccc(C)c(F)c3)ccc21 | 0%
19 | Cc1ccc(C(C)C)c(OCC(=O)N2CCN(c3ccc([N+](=O)[O-])cc3Cl)CC2)c1 | 21%
20 | Cc1ccccc1N1C(=O)c2cccnc2C1=O | 22%
21 | Cc1onc(-c2ccccc2Cl)c1C(=O)N1CCN(c2ccccc2F)CC1 | 0%
22 | COc1ccc(C(=O)NC(NC(=S)Nc2sc3c(c2C(N)=O)CCCC3)C(Cl)(Cl)Cl)cc1 (stereo unspecified) | 11%
23 | O=[N+]([O-])c1ccc(N/N=C/c2ccc(O)c(Br)c2)cc1 | 50% (active)
24 | COc1ccc(C(=O)Nc2ccc(I)cc2Cl)cc1OC | 8%

Row | SMILES | inhibition
25 | COc1cc(OC)cc(C(=O)Nc2ccc3oc(-c4ccc(I)cc4)nc3c2)c1 | 16%
26 | O=C1C2C3C=CC(CC3)C2C(=O)N1/N=C/c1ccc(I)o1 (stereo unspecified) | 3%
27 | CC(C)(C)c1cc(C(=O)N/N=C\c2ccncc2)n[nH]1 | 3%
28 | O=C(Sc1nnnn1-c1ccccc1)c1ccccc1Br | 0%
29 | Cc1sc(NC(=O)C2CCCCC2)c(C(N)=O)c1C | 7%
30 | CC(C)=C1C2CCC1C(C(=O)NCc1ccccc1)C2C(=O)O (stereo unspecified) | 0%
31 | O=C(N/N=C/c1ccc(I)cc1)C1CC(=O)N(c2ccccc2)C1 (stereo unspecified) | 9%
32 | O=C1NC(=S)N/C1=C\c1ccc(-c2cccc([N+](=O)[O-])c2)o1 | 14%
33 | COc1ccc(Br)cc1/C=C1\SC(N2CCOCC2)=NC1=O | 52% (active)
34 | CCOC(=O)c1ccc(NC(=O)c2cn(-c3ccccc3)nc2-c2ccccc2)cc1 | 9%
35 | O=C(Nc1ccc(NC(=O)c2ccc(Cl)cc2Cl)c(Cl)c1)c1ccccc1 | 3%
36 | COc1cc(/C=C2\SC(=S)N(NC(=O)c3ccccc3Br)C2=O)ccc1O | 18%
37 | Cc1ccc(-c2n[nH]c(=S)n2/N=C/c2ccc(O)cc2)cc1 | 9%
38 | CCOC(=O)c1ccc(-c2ccc(/C=N/O)o2)cc1 | 0%
39 | CCOc1cc(C(=S)N2CCCCC2)cc(I)c1O | 59% (active)
40 | CC12c3ccccc3C(C)(c3ccccc31)C1C(=O)NC(=O)C12 (stereo unspecified) | 3%
41 | C=CCN1C(=O)/C(=C\c2ccc(-c3ccc([N+](=O)[O-])cc3)o2)SC1=S | 4%
42 | N#C/C(=C\c1ccc(-c2ccccc2)o1)C(=O)NCc1ccccc1 | 16%
43 | CCCOc1ccccc1/C=N/NC(N)=O | 0%
44 | CCc1ccc(/C=C2/SC(=S)N(CCC(=O)O)C2=O)cc1 | 8%
45 | O=C(NC(=S)Nc1cccc(-c2nc3cc(Cl)ccc3o2)c1)c1ccc(Br)cc1 | 9%
46 | COc1ccc(/C=C(C(=O)O)/C(C)=C/C(=O)O)c(OC)c1 | 7%
47 | COc1ccc(C2C(C#N)=C(N)OC3=C2C(=O)CC(c2ccccc2)C3)cc1C (stereo unspecified) | 9%
48 | Cc1c(OCC(N)=O)ccc2c1oc(=O)c1ccccc12 | 47%

Row | SMILES | inhibition
49 | COc1ccc(OC)c(C2C(C(C)=O)=C(O)C(=O)N2CC2CCCO2)c1 (stereo unspecified) | 0%
50 | COc1cc(NC(=O)c2ccc(C(C)(C)C)cc2)ccc1NC(=O)c1cc2ccccc2o1 | 7%
51 | O=C1S/C(=C/c2ccccc2)C(=O)N1CNc1ccc(I)cc1 | 3%
52 | COC(=O)c1ccccc1NC(=O)c1cccc(C)c1 | 4%
53 | Cc1ccc(OCC(=O)Nc2nc(-c3ccccc3)cs2)c(C)c1 | 5%
54 | CCc1ccc(NC(=O)C(=O)NCCc2ccc(F)cc2)cc1 | 12%
55 | O=C(c1cccc(Br)c1)N1N=C(c2ccccc2)CC1(O)C(F)(F)F (stereo unspecified) | 50% (active)
56 | COc1cc(/C=C2\NC(=S)NC2=O)ccc1OCc1c(C)no[n+]1[O-] | 53% (active)
57 | O=C(c1c(Cl)cccc1Cl)N1CCN(c2ccc(F)cc2)CC1 | 54% (active)
58 | COc1ccc(C(=O)Nc2cccc(-c3nc4cc(C)c(C)cc4o3)c2)cc1[N+](=O)[O-] | 52% (active)
59 | O=C1N=c2ccc(Br)cc2=C1c1sc(=O)n(-c2ccc(O)cc2)c1O | 41%
60 | Cc1c(NC(=O)COc2ccc(Cl)cc2Cl)cccc1-c1nc2cc(Cl)ccc2o1 | 54% (active)
61 | CC(C)(C)NCCOc1ccc(Cl)cc1Cl | 0%
62 | NN1C(=O)c2ccc3c4c(ccc(c24)C1=O)CC3 | 0%
63 | Cc1cc(C)cc(N(CC(=O)NCCSCc2ccc(Cl)cc2)S(C)(=O)=O)c1 | 57% (active)
64 | COC(=O)c1ccc(NC(=O)c2ccc3c(c2)C(=O)N(c2cccc([N+](=O)[O-])c2)C3=O)cc1 | 10%
65 | CCOc1ccccc1N(CC(=O)N/N=C(\C)c1cccc(Br)c1)S(C)(=O)=O | 66% (active)
66 | Cc1ccc(Cl)cc1NC(=O)/C(C#N)=C\c1ccc(I)o1 | 9%
67 | O=C1C=CC(=O)N1c1cccc(Cl)c1 | 19%
68 | CC1=NN(c2ccc(S(N)(=O)=O)cc2)C(=O)/C1=C\c1ccc(-c2ccc(S(N)(=O)=O)cc2)o1 | 32%
69 | O=C(O)c1ccc(N/N=C/c2ccccc2C(F)(F)F)cc1 | 6%
70 | CC1CC(N(C(=O)c2ccc(Cl)cc2)c2ccccc2)c2ccccc2N1 (stereo unspecified) | 10%
71 | COc1ccc(C(=O)/C=C/NCC(=O)c2ccccc2)cc1 | 19%
72 | CCCSc1nc2ccccc2c(=O)n1CC1CCCCC1 | 1%

Row | SMILES | inhibition
73 | CNC(=O)C(=O)NCCN1CCN(S(=O)(=O)c2ccc([N+](=O)[O-])cc2)CC1 | 0%
74 | Cc1ccc(C)n1-c1ccc(CC(=O)O)cc1 | 47%
75 | CCOc1ccc(C(=O)Nc2ccc(Br)cn2)cc1Cl | 4%
76 | O=C(NNC(=O)c1cccc(O)c1)c1ccc(Br)cc1 | 10%
77 | O=C1NC(=S)S/C1=C\c1cccc(OS(=O)(=O)c2cccc([N+](=O)[O-])c2)c1 | 44%
78 | COc1ccc(-n2nc3cc(C)c(NC(=O)c4ccc([N+](=O)[O-])cc4)cc3n2)cc1 | 10%
79 | COc1cc(/C=C2/SC(=S)NC2=O)cc(Cl)c1OCC(C)COc1ccccc1 (stereo unspecified) | 50% (active)
80 | COc1ccccc1NC(=O)c1c(NC(=O)c2cc([N+](=O)[O-])ccc2Cl)sc2c1CCCC2 | 3%
81 | C=CCOC(=O)C1=C(C)NC2=C(C(=O)CCC2)C1c1ccc(OCc2ccccc2)c(OC)c1 (stereo unspecified) | 15%
82 | CCOC(=O)c1c(NC(=O)Cc2ccc(Cl)cc2)sc(C(=O)Nc2ccccc2OC)c1C | 0%
83 | Cc1ccc2nc(-c3ccc(NC(=O)/C=C/c4cccc([N+](=O)[O-])c4)cc3)oc2c1 | 54% (active)
84 | COc1cc(/C=C2/SC(=S)NC2=O)ccc1OC(C)C | 1%
85 | COc1ccc(Cc2cnc(NC(=O)c3ccccc3Cl)s2)cc1 | 11%
86 | CCOc1ccc(/C=C/c2c([N+](=O)[O-])c(=O)n(C)c(=O)n2C)cc1 | 16%
87 | Cc1cc(Br)c(-c2ccc(/C=C3/NC(=S)NC3=O)o2)cc1C | 24%
88 | CCCOc1cccc(/C=C2\N=C(c3ccc(F)cc3)OC2=O)c1 | 11%
89 | CCn1c2ccccc2c2cc(CN3CCC(C)CC3)ccc21 | 7%
90 | O=C1c2ccccc2CCC1C1(O)C(=O)Nc2ccc(Br)cc21 (stereo unspecified) | 2%
91 | COc1ccc(-c2n[nH]c(=S)n2N=C/C(Br)=C/c2ccccc2)cc1 | 21%
92 | COc1ccccc1NC(=O)C(=O)NCc1ccccc1 | 27%
93 | CN(C)c1ccc(/C=C2\C(=O)N(c3nc(-c4ccc(Cl)cc4)cs3)N=C2c2ccccc2)cc1 | 37%
94 | Cc1ccc(N2C(=O)/C(=C/c3ccc(F)cc3)SC2=S)cc1C | 6%
95 | O=C(NN1C(=O)/C(=C/c2ccc(Br)cc2)SC1=S)c1ccncc1 | 5%
96 | COC(=O)c1ccc(COc2ccc3c(c2)oc(=O)c2ccccc23)cc1 | 48%
